Screening data (PubChem BioAssay)
CSC inhib: cancer stem cell viability inhibitors, primary screen, luminescence; inhibition, % at 7.5 µM; cancer stem cell-like cells viability; 300,000 tested, 1.1% active; in the data active = inhibition above about 75%; tested in HMLE shEcad cells
Beta cell apopt: inhibitors of cytokine-induced beta cell apoptosis, primary screen, luminescence; protection from apoptosis, % (test concentration not listed); INS-1E cytokine-induced death, ATP luminescence, 48 h; percent of positive-control rescue, neutral wells zero; 300,000 tested, 0.8% active;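 active = Every replicate reaches about 75%, or at least half do and their mean reaches it too, limit read from the data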;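 note: 0% = cytokine-treated negative control wells and 100% = positive control rescue; higher means more ATP so stronger rescue from cytokine killing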
Shn3 3UTR inh: reduction of Shn3 3'UTR firefly luciferase signal, primary screen, Schnurri-3 inhibitor project, cell-based, Clone20 osteoblasts, set 2; Clone20 osteoblast Shn3 3'UTR firefly luciferase, 24 h; inhibition, % at 12.5 µM; 360,000 tested, 0.52% active;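 active = mean inhibition of at least 75% with every replicate also reaching 75%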;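 note: 0% = median of neutral control wells and 100% = pilot-screen positive control compound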
PfHsp90 set2: growth inhibition of PfHsp90-expressing yeast, primary screen, antimalarial PfHsp90 inhibitor project, S. cerevisiae, BacTiter-Glo luminescence, single point, set 2; 310,000 tested, 0.32% active; AID 504621, 2011; BacTiter-Glo ATP, 48 h; yeast lacking PDR1 and PDR3 efflux regulators; inhibition, % at 9.4 µM;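 active = every replicate shows inhibition above about 80%, whatever the replicate mean, limit read from the data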;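 note: 0% = DMSO neutral controls and 100% = 20 µM radicicol positive controls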
Calb FLC: C. albicans growth inhibition with fluconazole, primary screen, CaCi-2 strain, Alamar Blue fluorescence | C. albicans CaCi-2 (fluconazole-resistant clinical isolate) + fluconazole, 48 h | growth inhibition, % (no concentration beside the values) | 300,000 tested, 0.57% active;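 active = growth inhibition above about 58% in most replicates, limit read from the data, passing the limit was not always enough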;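 note: all wells also contain fluconazole at 8 µg/ml as a sub-toxic cotreatment; 0% = median of DMSO wells and 100% = median of geldanamycin control wells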
* marks the source's active call; other numbers are inactive results; · = no result shown. This is a sample that favours compounds with a hit; in the whole collection about 2.2% have one here.

SMILES	CSC inhib	Beta cell apopt	Shn3 3UTR inh	PfHsp90 set2	Calb FLC
COCCN1C[C@@H](CO)O[C@@H](n2cnc3c(NCCN(C)C)ncnc32)C1	·	·	-4	·	·
O=C1/C(=C/c2cccc([N+](=O)[O-])c2)CCc2ccccc21	-8	-2	-1	-21	8
CCN(CC)CCOC(=O)c1ccc(N/C=C(/C#N)c2nc(-c3ccc4c(c3)OCO4)cs2)cc1	-5	113*	-20	20	11
O=c1c2c3c(sc2nc(N2CCNCC2)n1CCc1ccccc1)CCCCC3	12	-2	14	-4	-12
CCOC(=O)C1CCN(CCC(=O)Nc2ccc(F)cc2)CC1	-6	-1	-20	-9	107*
Cc1ncsc1C(=O)Nc1nc2c(s1)CCCC2	45	18	-42	10	10
COC(=O)c1ccc2c(=O)n(CC3CCCO3)c(SCC(=O)Nc3ccc(OC)cc3OC)nc2c1 (configuration not stated)	-6	2	30	7	-5
O=C(COC(=O)C1CCN(S(=O)(=O)c2cccs2)CC1)Nc1ccc(F)cc1F	-12	-1	1	10	-5
Cc1cc(/C=N/n2c(COc3ccccc3C)nc3ccccc3c2=O)c(O)c([N+](=O)[O-])c1	62	79*	81	14	91*
CCOC(=O)c1c(NC(=S)N2CCCCC2)sc2c1CCN(C(=O)OCC)C2	93*	24	-3	·	0
CC12CN(C(=O)c3ccccc3Br)CC(C)(CN(C(=O)c3ccccc3Br)C1)C2=O	-5	3	3	15	-4
Cc1onc(-c2ccccc2Cl)c1C(=O)Nc1ccccc1O	-2	0	17	10	0
Cc1ccc(C(=O)NCc2ccco2)cc1S(=O)(=O)Nc1cccc(Cl)c1	8	-4	-22	12	113*
O=S(=O)([N-]c1nc2ccccc2nc1-[n+]1ccc(CCCc2ccccc2)cc1)c1cccs1	11	0	14	5	-1
Cc1ccc(S(=O)(=O)N2CCCCC2)cc1C(=O)OC(C)C(=O)NCC1CCCCC1 (configuration not stated)	·	·	17	·	·
Cc1cc(N2CCN(S(=O)(=O)c3ccc(Cl)cc3)CC2)c2ccccc2n1	40	81*	35	3	1
Cc1cc(C)nc(NC(=O)c2ccc(COc3ccccc3Cl)cc2)c1	99*	9	47	-3	3
Cc1ccccc1NC(=S)N/N=C/c1ccc(O)cc1O	70	87*	-4	-9	5
CC1CCC/C=C/C(=O)c2c(O)cc(O)cc2CC(=O)O1 (configuration not stated)	40	23	87*	-22	1
O=C(NCCc1ccc(Cl)cc1)C1CCN(C(=O)c2ccc(F)cc2)CC1	-15	-1	-2	-3	7
COc1cccc(C(=O)/C=C/Nc2ccc(S(=O)(=O)Nc3cccc(C(C)=O)c3)cc2)c1	5	16	75	-13	1
COc1cc(C2NC(=O)NC(C)=C2[N+](=O)[O-])cc(OC)c1OC (configuration not stated)	-3	1	12	-1	-2
COc1ccc(-c2n[nH]c(C(F)(F)F)c2-c2cc3ccccc3o2)c(O)c1	102*	22	5	73	17
Cc1cccc(NC(=O)C(C)Oc2ccc(C)nc2[N+](=O)[O-])c1 (configuration not stated)	10	3	-4	·	·
Cc1cc(-c2onc3ccc(Cl)cc23)ccc1O	-7	0	-69	13	1
SMILES	CSC inhib	Beta cell apopt	Shn3 3UTR inh	PfHsp90 set2	Calb FLC
O=[N+]([O-])CC(c1ccccc1)P(=O)(c1ccccc1)c1ccccc1 (configuration not stated)	6	-13	4	-7	94*
COc1ccc2ccccc2c1/C=N/Nc1ccc(Cl)c(C(=O)O)c1	9	-3	-45	9	-8
Cc1c(-c2cccc(Cl)c2)nc2ccccc2c1C(=O)OCC(=O)Nc1ccc2c(c1)OCO2	155*	13	-19	-13	12
CC(Sc1nc2ccccc2c(=O)n1CCCN1CCOCC1)C(=O)N1CCc2ccccc21 (configuration not stated)	·	·	-5	-6	·
CCCC(O)(c1ccc(Br)cc1)C(CN1CCOCC1)c1ccc(Cl)cc1 (configuration not stated)	93*	13	4	-16	-6
Cc1ccc2oc(-c3cccc(NC(=O)Cn4cnc5c(=O)n(C)c(=O)n(C)c54)c3)nc2c1	10	8	·	·	122*
Cc1cnc(CNC(=O)C2(C)CCCN2CC(C)C)cn1 (configuration not stated)	·	·	-14	·	·
O=S1(=O)CC(N2CC=CC2)CN1Cc1ccc(F)cc1 (configuration not stated)	·	·	-7	·	·
